Experiment [1] is described as follows: liver-stage malaria parasite growth inhibition, primary screen, cell-based, HepG2, luciferase luminescence, HepG2 viability (AID 624349; in the data active means parasite load remaining mostly below about 12%, no sharp cut-off; inactive means mostly above about 10%;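 further: 100% = mean of DMSO negative control wells on the same plate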). Conditions: P. berghei liver stage in HepG2, luciferase luminescence, concentration not given here; parasite load remaining: stronger effect = lower value; viability: measured here: HepG2 viability without parasites.
Experiment [2] is described as follows: Cy5 fluorescence interference with SSB-bound oligo, artefact control for HCV NS3 helicase inhibitor project, biochemical, NIH Clinical Collection, E. coli SSB (AID 743268; call rule not given here).
For experiment [3], the system named is Hepatitis C virus NS3 helicase. Put plainly: HCV NS3 helicase inhibitors, primary screen, biochemical, fluorescence polarization, NIH Clinical Collection (AID 743270; call rule not given here). Conditions: NS3 helicase binding to Cy5-dT15 DNA, stronger effect = higher value, concentration not given here. (In general: Polarisation of emitted light reports the rotation of a fluorescent probe.)
Experiment [4] has as its target Single-stranded DNA-binding protein (Escherichia coli (strain K12)) (UniProt P0AGE0). Put plainly: E. coli SSB displacement from DNA, counter-screen for HCV NS3 helicase inhibitor project, biochemical, fluorescence polarization, NIH Clinical Collection (AID 743271; in the data active means inhibition above about 28%). The settings on record: stronger effect = higher value, concentration not given here. (The purpose of a counterscreen is to sort out artefacts and off-target activity.)

The nature of experiment [5]: fluorescence interference in NS3h assay format, artefact control for HCV NS3 helicase inhibitor project, biochemical, NIH Clinical Collection (AID 743272; call rule not given here;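 further: HCV NS3 helicase with a Cy5 labelled single stranded DNA probe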). Conditions: fluorescence interference counterscreen, stronger effect = lower value.
Experiment [6] can be described thus: sensitizers of A549 cells to miR-34 induction, primary screen, imaging, A549 dox-inducible miR-34, nuclei and caspase counts (AID 1347080;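 active means compounds whose cell count with miR-34 switched on is under 0.7 times the count with it off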). The settings on record: A549 miR-34 inducible, Hoechst nuclei count, 48 h.
The test system of the next experiment is F380Y. Put plainly: modulators of BK channel variants, profiling panel, selectivity assay, cell-based, U2OS BacMam, thallium flux, beta subunits (AID 1259406).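 Further: initial slope of Thallos dye fluorescence rise after thallium is added; log ratio against the mean of 0.3% DMSO vehicle wells on the same plate.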 The settings on record: at 30 µM.
For the next experiment, the system named is F380Y/beta2Delta. The description is as above. Conditions: at 30 µM.
The test system of a further experiment is R275C. The description is as above. Conditions: at 30 µM.
The subject of the next experiment is R275C/beta1. The experiment is described as above. Conditions: at 30 µM.
Another experiment has as its system R275C/beta2Delta. Described as above. The settings on record: at 30 µM.
The subject of the next experiment is R275C/Slo1WT/beta2. The experiment is described as above. Conditions: at 30 µM.
Setting [7] is: measured here: relative caspase fold change +Dox/-Dox.
The mark [8] stands for this setting: measured here: total cells with miR-34 induction, stronger effect = lower value.
[9] abbreviates: measured here: total cells without miR-34 induction.

From PubChem BioAssay come the findings set out here.

Where “and” joins values, the source holds several entries; their conditions need not be identical. Equal entries are not always repeated. Calls of active or inactive are those of the source.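 How the source made its calls, unless noted: active means thallium flux through the channel raised or lowered by more than 3 SD from vehicle-only wells, actives on both sides; inactive means the rest.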

For the compound `COc1ccc(CCN)cc1OC`, the parasite load remaining in experiment [1] was 69.1% (inactive). Also, in [1], the viability – broadly, a read-out of living cells in per cent, often relative to untreated cells – stood at 72%. The fluorescence ratio was 0.93 (inactive) in experiment [2] and 0.92 (inactive) in [5]. Moreover, the inhibition (in general, the relative decrease from the control value, in per cent) was -0.22% (inactive) in experiment [3] and 5.91% (inactive) in experiment [4]. Moreover, the fold change in experiment [6] (stronger effect = lower value) is 1.12 (inactive); in experiment [6] (setting [7]), 0.533. In addition, the results for the cell count in experiment [6] (setting [8]) and in experiment [6] (setting [9]) were 8740 and 7830, respectively. Moreover, the log fold change Tl+ flux in the experiment on F380Y was -0.0565 (inactive); with F380Y/beta2Delta, -0.0175 (inactive); in the experiment on R275C, -0.00436 (inactive); in the experiment on R275C/beta1 it was -0.0128 (inactive); in the experiment on R275C/beta2Delta, -0.00532 (inactive); in the experiment on R275C/Slo1WT/beta2, -0.0122 (inactive).

Consider `CC[C@@H]1C=CC=CC[C@H](C)[C@@H](O)[C@@H](C)C(=O)[C@H](C)[C@@H](O)[C@H](C)C(=O)[C@H](C)[C@@H](O)[C@H](C)C=CC(=O)O[C@H]2[C@@H](C)[C@@H](CC1)O[C@@]1(CC[C@@H](C)[C@@H](C[C@H](C)O)O1)[C@@H]2C`, for which, in experiment [1], the parasite load remaining was 1.55% (active). In addition, the viability in experiment [1] was 67.4%. Besides, the results for the fluorescence ratio in [2] and in experiment [5] were 1.01 (inactive) and 0.98 (inactive), respectively. The inhibition was 4.36% (inactive) in experiment [3] and 7.6% (inactive) in experiment [4]. The log fold change Tl+ flux in the experiment with F380Y is -0.509 (active); with F380Y/beta2Delta, -0.884 (active); in the experiment on R275C it was -0.133 (active); in the experiment on R275C/beta1, 0.0227 (inactive); in the experiment on R275C/beta2Delta, -0.0422 (inactive); in the experiment on R275C/Slo1WT/beta2 it was -0.0132 (inactive).

For the compound `COC(=O)N1CCN(C(=O)Cc2ccc(Cl)c(Cl)c2)C(CN2CCCC2)C1` (stereo unspecified), the parasite load remaining in experiment [1] was 76.7% (inactive). Besides, in experiment [1], the viability came out at 75.4%. For the same compound, the fluorescence ratio was 1.05 (inactive) in [2] and 1.03 (inactive) in [5]. The inhibition in experiment [3] was 4.36% (inactive); in [4], 2.21% (inactive). For the same compound, the fold change in [6] (stronger effect = lower value) is 0.961 (inactive); in experiment [6] (stronger effect = lower value, cell number ratio, induced over uninduced), 0.883 (inactive); in experiment [6] (setting [7]), 1.01 and 1.9. In addition, the cell count in experiment [6] (setting [8]) is 10100 and 8750; in [6] (setting [9]) it was 10500 and 9910. Besides, the log fold change Tl+ flux in the experiment with F380Y is 0.0797 (inactive); in the experiment with F380Y/beta2Delta, 0.0718 (inactive); in the experiment on R275C, -0.00833 (inactive); in the experiment with R275C/beta1 it was 0.0475 (inactive); in the experiment on R275C/beta2Delta it was 0.0511 (inactive); in the experiment on R275C/Slo1WT/beta2, 0.0529 (inactive).

Turning to `CN1CC[C@@]23CCCC[C@@H]2[C@@H]1Cc1ccc(O)cc13`, in [1], the parasite load remaining is 97.8% (inactive). This compound had a viability in experiment [1] of 68.2%. The fluorescence ratio in experiment [2] is 0.99 (inactive); in [5], 0.91 (inactive). Further, the inhibition in experiment [3] was -1.98% (inactive); in [4], -3.18% (inactive). The log fold change Tl+ flux was 0.0229 (inactive) in the experiment on F380Y; 0.00585 (inactive) in the experiment with F380Y/beta2Delta; 0.00894 (inactive) in the experiment on R275C; 0.0266 (inactive) with R275C/beta1; 0.00635 (inactive) in the experiment on R275C/beta2Delta.

Regarding `Cc1ncc2n1-c1ccc(Cl)cc1C(c1ccccc1F)=NC2`, in experiment [1], the parasite load remaining was 105% (inactive). Further, the viability in experiment [1] stood at 73.5%. Further, the fluorescence ratio in experiment [2] was 1.04 (inactive); in [5], 1.02 (inactive). For the same compound, the figures for the inhibition in experiment [3] and in [4] were -1.98% (inactive) and -3.18% (inactive), respectively. Also, the fold change in [6] (stronger effect = lower value) is 1.08 (inactive); in [6] (setting [7]), 1.63. The results for the cell count in experiment [6] (setting [8]) and in experiment [6] (setting [9]) were 6900 and 6400, respectively. For the same compound, the log fold change Tl+ flux in the experiment on F380Y was -0.403 (active); in the experiment with F380Y/beta2Delta, -0.205 (active); in the experiment on R275C, -0.0381 (inactive); in the experiment with R275C/beta1, -0.128 (active); with R275C/beta2Delta, -0.00496 (inactive); in the experiment on R275C/Slo1WT/beta2, 0.000117 (inactive).

Take `CCOC(=O)C1(c2ccccc2)CCN(CCC(C#N)(c2ccccc2)c2ccccc2)CC1`: in [1], the parasite load remaining was 6.85% (inactive). Besides, the viability in experiment [1] was 62%. Moreover, the fluorescence ratio in experiment [2] is 0.99 (inactive); in [5], 0.88 (inactive). Besides, the results for the inhibition in [3] and in experiment [4] were 1.98% (inactive) and 4.52% (inactive), respectively. The fold change in experiment [6] (stronger effect = lower value) is 1.03 (inactive); in experiment [6] (setting [7]), 1.81. For the same compound, the cell count in experiment [6] (setting [8]) came to 4740; in experiment [6] (setting [9]), 4590. The log fold change Tl+ flux is -0.0196 (inactive) with F380Y; -0.00205 (inactive) in the experiment with F380Y/beta2Delta; 0.0145 (inactive) in the experiment on R275C; -0.137 (active) with R275C/beta1; -0.169 (active) in the experiment on R275C/beta2Delta; 0.0218 (inactive) in the experiment on R275C/Slo1WT/beta2.

Turning to `C[C@]12CCC(=O)C[C@@H]1CC[C@@H]1[C@@H]2CC[C@@]2(C)[C@H]1CC[C@]2(C)O`, the parasite load remaining in [1] was 79.1% (inactive). The same compound displayed a viability in [1] of 70.4%. Moreover, the figures for the fluorescence ratio in experiment [2] and in experiment [5] were 1.04 (inactive) and 0.92 (inactive), respectively. In addition, the inhibition in experiment [3] was -0.4% (inactive); in [4], -3.18% (inactive). For the same compound, the log fold change Tl+ flux with F380Y was 0.00819 (inactive); in the experiment with F380Y/beta2Delta, 0.0319 (inactive); in the experiment with R275C, -0.0214 (inactive); in the experiment on R275C/beta1, 0.0156 (inactive); with R275C/beta2Delta, 0.0537 (inactive); in the experiment with R275C/Slo1WT/beta2 it was 0.012 (inactive).

Consider `CC(C)[C@]12O[C@H]1[C@@H]1O[C@]13[C@]1(O[C@H]1C[C@H]1C4=C(CC[C@@]13C)C(=O)OC4)[C@@H]2O`, for which the parasite load remaining in experiment [1] was 122% (inactive). The viability in [1] stood at 67.7%. In addition, the fluorescence ratio is 1.04 (inactive) in experiment [2] and 1.03 (inactive) in experiment [5]. Also, the inhibition in [3] is -2.77% (inactive); in experiment [4], -6.26% (inactive). The fold change in experiment [6] (stronger effect = lower value) was 1.04 (inactive); in experiment [6] (setting [7]) it was 1.51. Besides, the cell count in experiment [6] (setting [8]) was 1360; in experiment [6] (setting [9]) it was 1300. In addition, the log fold change Tl+ flux in the experiment on F380Y was -0.0264 (inactive); with F380Y/beta2Delta it was -0.0407 (inactive); with R275C, -0.0177 (inactive); in the experiment on R275C/beta1, 0.0288 (inactive); in the experiment with R275C/beta2Delta, 0.0395 (inactive); in the experiment with R275C/Slo1WT/beta2, 0.00131 (inactive).

For `CCCCCCCCCOc1ccc2[nH]cc(CCN)c2c1`, in experiment [1], the parasite load remaining was 0.13% (inactive). Moreover, the viability in experiment [1] stood at 3.42%. Also, the results for the fluorescence ratio in experiment [2] and in experiment [5] were 0.97 (inactive) and 0.61 (active), respectively. Besides, the inhibition in [3] is -8.08% (inactive); in [4] it was 67.3% (active). In addition, the fold change in experiment [6] (stronger effect = lower value) was 0.664 (active); in experiment [6] (setting [7]), 1.96. Moreover, the values for the cell count in [6] (setting [8]) and in [6] (setting [9]) were 4000 and 6020, respectively.
